Results published in ChEMBL document CHEMBL3988442, “University of Dundee, Small-Polar-MMV Screening Library” (2021).
In all, about 48,000 compounds went through this assay and about 13,000 (27%) showed an effect of 50% or more. Some of the results follow.

system: Wolbachia pipientis; experiment: Anti-Wolbachia Cell-Based Screen; format: functional; design: scale not given: in the data most compounds retested in dose-response had high values; details: 5 µM

Row | SMILES | Percent Effect
1 | COc1ccc(F)c(CN2CCCC(c3cc(O)nc(C)n3)C2)c1 (stereo not drawn) | 108.4%
2 | CC(C)c1cc(NC(=O)CN2CCc3cncnc3C2)on1 | -4.855%
3 | CCc1ccc(C(=O)N2CCCC(c3nn[nH]n3)C2)cc1 (stereo not drawn) | 6.219%
4 | Cn1cc(C(=O)N2CCCC(Cc3nccs3)C2)cn1 (stereo not drawn) | -5.021%
5 | CCc1nc(C(=O)N2CCN(C)CC2C)nn1-c1ccccc1Cl (stereo not drawn) | 4.953%
6 | CCCC(C)NC(=O)CCN1C(=O)CCc2cc(F)ccc21 (stereo not drawn) | -15.19%
7 | CN(CC(=O)NCC(CCO)c1ccccc1)C(=O)OC(C)(C)C (stereo not drawn) | 2.407%
8 | COCC(=O)N1C[C@H](N(C)Cc2cncnc2)[C@H]2OCCC[C@H]21 | 102.5%
9 | CN(C)c1nccc(N2CCO[C@H]3CN(CC4CCOCC4)C[C@H]32)n1 | 11.02%
10 | COCCNC(=O)[C@H]1C[C@@H]2CCN(CCc3ccccc3)C[C@H]2O1.O=C(O)C(F)(F)F | 28.03%
11 | CS(=O)(=O)N1CCC2(CC1)CC(NCC1CC1)c1ccccc12.O=C(O)C(F)(F)F (stereo not drawn) | 107.6%
12 | COc1ncc(CN(C)C2CCN(C(C)C)CC2)cn1 | 134.1%
13 | Cc1cc(C)n2nc(CC(=O)N[C@H]3C[C@H]4CN(C)CCN4C3)nc2n1 | -5.28%
14 | COc1ccc(OCCN(C)S(=O)(=O)N2CCOCC2)cc1 | -3.974%
15 | COC(=O)C1C=CCN1C(=O)c1cc(COc2ccccc2)[nH]n1 (stereo not drawn) | 114.9%
16 | CCN(Cc1nc2c(cnn2C)c(=O)[nH]1)Cc1ccco1 | 83.36%
17 | O=C(Cc1ccc(Cl)cc1)N1CCC(O)(C(F)(F)F)C1 (stereo not drawn) | -18.33%
18 | Cn1c(Cn2ccnc2)nnc1C1CCN(C(=O)c2ccoc2)CC1 | 96.26%
19 | O=C(c1cc2c(s1)CCOC2)N1CCCCC1Cn1cccn1 (stereo not drawn) | 96.86%
20 | COc1ccnc(N2CCC3(CCCN(CC4CC4)C3=O)C2)n1 (stereo not drawn) | -5.296%
21 | Cc1cc(C)nc(NC(C)Cc2cnccn2)n1 (stereo not drawn) | -26.5%
22 | COc1cc(F)c(C(=O)N2C[C@@H](CN(C)CCO)[C@@H](CO)C2)c(F)c1 | -8.552%
23 | Cl.Cn1cccc1C(=O)N1CCc2c(CNS(C)(=O)=O)cncc2C1 | 99.59%

Row | SMILES | Percent Effect
24 | Cc1ccc(OCC(C)NS(C)(=O)=O)cc1 (stereo not drawn) | 1.319%
25 | Cc1ccc(-c2nc(CN3CCOC(c4ccccc4)C3)cs2)o1 (stereo not drawn) | 7.737%
26 | Cc1nn(C)c(C)c1CN(C)S(=O)(=O)c1c(C)n[nH]c1C | 32.27%
27 | CCCN(CCC)S(=O)(=O)NCCc1cc(C)ccc1OC | -23%
28 | O=C1NCC2(CCCN(C(=O)Nc3cccc(-c4cscn4)c3)CC2)O1 (stereo not drawn) | -23.17%
29 | Cc1nn(C)cc1S(=O)(=O)N(C)[C@@H]1CCC[C@@H](n2ccnc2)[C@@H]1O | 94.74%
30 | Cc1cnn(CC2CN(Cc3nc4ccccc4c(=O)[nH]3)CCO2)c1 (stereo not drawn) | 128.5%
31 | Cc1nc(CN(C)C2CCN(CCC(=O)N3CCOCC3)C2)no1 (stereo not drawn) | 118.2%
32 | CC(C)(C)c1coc([C@@H]2COCCN2Cc2ccccn2)n1 | -4.744%
33 | CCS(=O)(=O)N1CCc2ncnc(OC)c2CC1 | 0.7096%
34 | Cc1cccc(C(=O)N2CCc3ncnc(C4CCOC4)c3CC2)n1.O=C(O)C(F)(F)F (stereo not drawn) | -11.48%
35 | COCCN1CCC(CN(CC2CCCO2)C(=O)C2CCOCC2)CC1 (stereo not drawn) | 95.06%
36 | c1ccc2c(c1)CC(N1CCCC(NCc3cccc4nonc34)C1)C2 (stereo not drawn) | -10.52%
37 | CNc1ncc(CN(C)C(=O)c2ccc(C3CCCO3)s2)cn1 (stereo not drawn) | -2.521%
38 | COc1ccccc1-c1nccnc1C1CCN(C(C)=O)CC1 | 137.3%
39 | Cc1noc(C)c1CNCc1nn(-c2ccccc2)c2c1CCC2 | -8.034%
40 | CCOC(=O)N1CCC(NC(=O)c2cccc(C3CCCNC3)c2)CC1 (stereo not drawn) | 94.34%
41 | CSCC1CCCN1CCc1ccncc1 (stereo not drawn) | 7.935%
42 | Cc1cccc(CNCc2c(C)nn(C)c2N2CCOCC2)n1 | -8.764%
43 | CCS(=O)(=O)N1Cc2nccn2CC(Cn2nc(C)nc2C)C1 (stereo not drawn) | 6.553%
44 | CN1CCOC(C(=O)N2CCC3(CCCCC3)C2)C1 (stereo not drawn) | 13.97%
45 | CN(C)C(C(=O)NCC1(O)CCCCC1)c1cccc(F)c1 (stereo not drawn) | 11.81%
46 | O=C1N(Cc2ccc(F)c(F)c2)CCCC12CCN(C1CCCCC1)C2 (stereo not drawn) | -2.682%

Row | SMILES | Percent Effect
47 | Cc1cc(N2CCc3c(nc(C(C)C)n3C)C2)nc(N)n1 | 12.43%
48 | CCn1ccnc1CN1CCCn2nc(CNC(=O)C3CCC3)cc2C1 | 17.11%
49 | Cc1ccccc1C(=O)NCc1ccc(N2CCNC(=O)C2)c(F)c1 | -11.32%
50 | COc1ccc(C(=O)NCc2cccnc2N2CCOCC2)o1 | -8.247%
51 | CCOc1ccccc1-c1noc(CN2CCOC(CN(C)C)C2)n1 (stereo not drawn) | 7.76%
52 | COC(=O)c1sccc1S(=O)(=O)NCC1(O)CCOc2ccccc21 (stereo not drawn) | -4.679%
53 | CN(C)c1nc(N)nc(CN2CCC(c3ccccc3)CC2)n1 | -7.992%
54 | Cc1nc(C)n(CC2CCCN(CCC(=O)N3CCCCC3)C2)n1 (stereo not drawn) | -10.32%
55 | CCn1ncc2c1CCCC2NCc1cscn1 (stereo not drawn) | -5.451%
56 | COc1cnc(C2(O)CCN(C(=O)c3scnc3C)CC2)c(OC)n1 | 77.74%
57 | CN(C)c1nc(N2CCCC2)nc2c1CCN(C(=O)c1ccco1)CC2.O=C(O)C(F)(F)F.O=C(O)C(F)(F)F | 15.95%
58 | Fc1ccc(-c2cnc(CNC3CCc4ncnn4C3)o2)cc1 (stereo not drawn) | 7.148%
59 | O=C(NCCCN1CCOCC1)C(OC1CCCC1)c1ccccc1 (stereo not drawn) | -5.979%
60 | CCn1c(N)nc2cc(C(=O)N3CCN(CC(F)(F)F)CC3)cnc21 | -2.793%
61 | CCC(CNC(=O)OC)(OC)c1ccccc1 (stereo not drawn) | 1.829%
62 | CC(CNC(=O)c1c[nH]nn1)Oc1cccc(Br)c1 (stereo not drawn) | -32.96%
63 | COCCc1noc(CN2CCCC2c2c(C)nn(C)c2C)n1 (stereo not drawn) | 1.097%
64 | N#CCCN(CCN1CCOCC1)Cc1ccc(F)c(Br)c1 | 132.9%
65 | Cc1nccc([C@@H]2C[C@@H]3CCN(S(C)(=O)=O)C[C@H]3O2)n1 | -4.62%
66 | Cn1ccnc1C(=O)NC[C@H]1OC[C@@H]2CCN(S(C)(=O)=O)C[C@@H]21 | -43.59%
67 | CN(C)C(=O)N1CCN(c2ccc(Cl)nn2)C(=O)C1 | 97.53%
68 | CCC1=N[C@@]2(CC[C@@H]3CN(Cc4ccccc4C)C[C@@H]32)C(=O)N1C.O=C(O)C(F)(F)F | 114.6%
69 | CC(C)OCCC1CCCCN1S(N)(=O)=O (stereo not drawn) | 5.549%

Row | SMILES | Percent Effect
70 | CCS(=O)(=O)N1CC(c2nc(-c3cccs3)no2)C1 | 0.556%
71 | CCc1oc(C(=O)N(C)Cc2nonc2C)cc1CN(CC)CC | 117.2%
72 | COc1ccc2c3c1CN(C(=O)N(C)C)CC3=CC(C)(C)CO2 | 71.28%
73 | Cc1nc(CN(C)c2nccc(N(C)C)n2)cs1 | -6.579%
74 | O=C(c1cc2c(s1)CCC2)N1CCN(c2cnccn2)CC1 | 87.73%
75 | CCN1C[C@H]2C3(CCN(S(C)(=O)=O)CC3)CC[C@@]2(C(=O)N(C)C)C1.O=C(O)C(F)(F)F | -24.55%
76 | CNC(=O)[C@@H]1CCO[C@@H]2CCN(CCc3ccccc3)C[C@H]21.O=C(O)C(F)(F)F | 100.2%
77 | CC(C)c1nnc2n1CCN(C(=O)c1ccc(OCC3CC3)cc1)C2 | 5.374%
78 | Cc1ccc(CC(=O)N2CCCC(c3n[nH]c4nccnc34)C2)cc1 (stereo not drawn) | 102%
79 | CC(C)C(=O)N1CCC(n2nc(-c3ccco3)ccc2=O)CC1 | 101.9%
80 | COCCCC(=O)N1CC(=O)Nc2cc(Br)ccc21 | -0.04468%
81 | COc1ccc(-c2cnc(NC(C)=O)[nH]2)cc1 | -6.695%
82 | FC(F)(F)c1ccnc(N2CCCC(N3CCOCC3)C2)c1 (stereo not drawn) | 3.517%
83 | c1cnc2nc(N3CCc4c(ncn4C4CC4)C3)ccc2n1 | 1.111%
84 | CS(=O)(=O)Nc1cccc(CNC(=O)CCC(=O)c2cccs2)c1 | 1.298%
85 | CC(C)Oc1cccc(C(=O)C2CCCN(C(=O)c3ncn[nH]3)C2)c1 (stereo not drawn) | -4.294%
86 | Cc1cnc(CCNC(Cc2ccncc2)C(F)(F)F)s1 (stereo not drawn) | 4.089%
87 | Cc1ccc(C)c(CN2CCCn3nc(CNS(C)(=O)=O)cc3C2)c1 | -10.08%
88 | O=C1N(c2ccc(F)cc2)Cc2nc(=O)n(Cc3cccc(Cl)c3)n21 | -4.998%
89 | Cc1ccc(-c2c(-c3ccccc3)ncn2CCCN2CCOCC2)o1 | -10.17%
90 | Cc1ccc2nc3n(c2c1)[C@@H](CNC(=O)c1ccncc1)COC3 | -11.4%
91 | CC(C)(C)N1CC(C(=O)N2CCN(CCn3cncn3)CC2)CC1=O (stereo not drawn) | -32.16%
92 | CCN(CC1CCOC1)C(=O)c1cc(Cl)c2c(c1)OCO2 (stereo not drawn) | -2.452%

Row | SMILES | Percent Effect
93 | Cc1ccnc(C2(C)CCCN2S(=O)(=O)c2cccnc2)n1 (stereo not drawn) | 132.4%
94 | COCC(NC(=O)c1cc(NC(C)=O)ccc1Cl)c1ccccn1 (stereo not drawn) | -0.4749%
95 | CNC(=O)CCOC(=O)c1cccc(-n2cccn2)c1 | -2.822%
96 | Cc1nnsc1CN1CCCC1c1nc(-c2ccccc2)no1 (stereo not drawn) | 16.39%
97 | CCOc1cccc(CNc2cncc(-n3cccn3)n2)c1 | 10.28%
98 | Cc1nc(CC(=O)NCCN2CCC(c3ccccc3C)C2)cs1 (stereo not drawn) | -10.54%
99 | Cc1ccsc1C(=O)N1C[C@@H](C(=O)O)[C@H](C(C)C)C1 | 117.1%
100 | CCc1n[nH]c(C2CN(C(=O)c3ccc4c(c3)COC4)CCO2)n1 (stereo not drawn) | 136%
101 | CCN1CC2(CCN(CCOCCO)CC2)CC(c2ccccc2)C1=O (stereo not drawn) | 6.251%
102 | CC(=O)c1ccc(S(=O)(=O)N2CCCC2CN2CCCC2)cc1 (stereo not drawn) | -61.12%
103 | Cc1nc(C)n(C2CCCN(C(=O)c3cccc4cn[nH]c34)C2)n1 (stereo not drawn) | 1.609%
104 | COCCC(=O)N1CCc2cc(Cl)cc(Cl)c2C1 | -13.08%
105 | CC(C)S(=O)(=O)N1CCCC(c2nnc(Cn3ccnc3)n2C)C1 (stereo not drawn) | -6.159%
106 | CSc1ccc(CN2CCCC3(CNC(=O)c4ccccc4O3)C2)cc1 (stereo not drawn) | 103.9%
107 | CN1CCCc2sc(C(=O)NC3CC3)nc21 | -6.027%
108 | CSCC(=O)N1CCN(CC(O)C(C)(C)C)CC1 (stereo not drawn) | -10.26%
109 | CSc1cccc(CNC(=O)C2CC(=O)N(CCN(C)C)C2)c1 (stereo not drawn) | 8.737%
110 | CS(=O)(=O)NC1CCN(C(=O)CCC2CCCO2)CC1 (stereo not drawn) | 10.42%
111 | O=C(NC1CCC1)[C@H]1C[C@@H]2CN(S(=O)(=O)c3ccccc3)C[C@H]1O2 | 5.233%
112 | CCc1nnc(CN2CCC(C3CCCCCN3C(C)=O)CC2)o1.Cl (stereo not drawn) | 2.52%
113 | COc1cc(C(C)=O)ccc1OCC(=O)c1cccn1C | 70.23%
